Results published in PubChem BioAssay (NCI).
Values joined by “and” are separate entries in the source; they are usually repeats but may differ in a detail not shown here. Equal values may be shown once. This is part of a sample that, as a whole, favours compounds with a hit. Of some 83,000 tested, about 20% had one in any assay.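 Method: cells in 96-well plates; compound added at one concentration; 48 h incubation; percent growth measured; values under 10 scored active.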 Active and inactive are the calls of the source.

system: MDA-MB-468 breast; test: NCI-60 one-dose screen, 48 h (100 = growth as untreated, 0 = no growth, -100 = all killed); conditions: 10 µM unless noted

SMILES	growth
CC(C)N=C(N/C(N)=N/c1nc2ccccc2s1)NC(C)C	66.4% (inactive)
COc1cc(C2CC(c3ccccc3)=NN2C=O)ccc1Oc1nc2c(c(=O)n(C)c(=O)n2C)n1C (stereo not given)	63.9% (inactive)
O=C1CC(c2ccc3c(c2)OCO3)Nc2cc3c(cc21)OCO3 (stereo not given)	-11.3% (active)
COc1cc(Nc2ccnc3ccc(Br)cc23)cc(OC)c1OC	14.9% (inactive)
COCCOC(=O)NC(=O)Nc1ccc(C(=O)c2ccc(Cl)cc2)cc1	-8.24% (active)
COc1cc2nccc(Oc3ccc(NC(=O)Nc4cc(C)on4)c(Cl)c3)c2cc1OC	15% (inactive)
CN1CCN(Cc2ccc(NC(=O)c3cncc(C#Cc4cnc5ccc(OCCCS(C)(=O)=O)nn45)c3)cc2C(F)(F)F)CC1	-61.6% (active)
COc1cccc(/C=C2\COc3ccc(O)c(O)c3C2=O)c1OC	-19.2% (active)
CCn1c(SCC(=O)Nc2cccc(C(=O)/C=C/c3ccccc3Cl)c2)nc2ccccc2c1=O	76.7% (inactive)
C/C(=N\Nc1cc(C)c2ccccc2n1)c1ccccn1	-63.2% (active)
Cc1nc2sc(C(=O)Nc3ccc(Cl)cc3)c(N)c2cc1C(O)c1ccccc1 (stereo not given)	-0.107% (active)
O=C1C(Cl)=C(NCCCN2CCOCC2)C(=O)c2ccccc21	64.7% (inactive)
COc1ccccc1N1CCN(C2=NN=C(c3cccc(Cl)c3)c3ccccc3C2)CC1	-1.01% (active)
COc1cc([C@@H]2c3cc4c(cc3C(OC3O[C@@H]5COC(C)O[C@H]5[C@H](O)[C@H]3O)C3COC(=O)[C@@H]32)OCO4)cc(OC)c1O (stereo not given in full)	-31% (active)
Cc1ccc(Cc2cnc(NC(=O)/C=C/c3cccc(C)c3)s2)cc1	1.34% (active)
C#Cc1cccc(Nc2ncnc3ccc(-c4cnc(Cl)c(NS(C)(=O)=O)c4)cc23)c1	-78.8% (active)
Cc1cc(C(=O)Nc2cc(Nc3ncccc3-c3ncnc4nc[nH]c34)ccc2F)cc(C(C)(C)C#N)c1	87.7% (inactive)
Cc1cccc(-[n+]2noc(N)n2)c1	96.4% (inactive)
C#Cc1cccc(NC(=O)c2ccc(Cl)cc2Cl)c1	102% (inactive)
Cc1nc2ccc(Nc3nc(Cl)nc(N4CCOCC4)n3)cc2n1Cc1ccccc1	62.2% (inactive)

SMILES	growth
Cn1c2c(cc(S(=O)(=O)c3ccccc3)c1=O)CCc1c-2cnn1-c1ccccc1Cl	91.9% (inactive)
COc1cc2cc(Oc3ccc(NC(=O)c4ccccc4)cc3)c(C)nc2cc1OC	98.4% (inactive)
[2H]c1nc(Nc2ncc(F)c(-c3cc(F)c4nc(C)n(C(C)C)c4c3)n2)c([2H])c([2H])c1CN1CCN(C([2H])([2H])C([2H])([2H])[2H])CC1	103% (inactive)
Cc1nn(-c2ccc(Cl)cc2)c(=O)n1CCn1cnc2ccccc21	117% (inactive)
CC1=C(C(=O)OCc2ccccc2)C(c2ccc3c(c2)OCO3)n2c(nc3ccccc32)N1 (stereo not given)	15.8% (inactive)
Cc1cc(C)c2c(NC(=O)Nc3ccc(Cl)c(Cl)c3)n[nH]c2n1	109% (inactive)
Fc1ccc(CNc2cccc3[nH]c(C(F)(F)F)nc23)cc1	99.7% (inactive)
Nc1ccc(C2=NN(c3ccccc3)C(c3ccc(Cl)cc3)C2)cc1 (stereo not given)	62.6% (inactive)
CCOC(=O)CC(S(=O)(=O)c1ccccc1)S(=O)(=O)c1ccccc1	23.2% (inactive)
CCN(CC)CCOc1ccc2c(c1O)C(=O)c1ccccc1C2=O	80.3% (inactive)
Cc1ccc(-c2csc(N/N=C/c3cccs3)n2)cc1	65.1% (inactive)
CCCCNC(=O)Oc1ccc2c(=O)c3sc4c(=O)c5ccccc5c(=O)c4c3c(=O)c2c1	-48.3% (active)
CCC(CC)n1c(C)cc(=O)n1C(CC)CC	91.2% (inactive)
Nc1cc(C(F)(F)F)c(-c2cc(N3CCOCC3)nc(N3CCOCC3)n2)cn1	-51.6% (active)
O=C(CCN1C(=O)/C(=C/c2ccccc2)SC1=S)N1CCOCC1	51.9% (inactive)
O=C(O)C1C(c2ccccc2)c2ccccc2C(O)C1CO (stereo not given)	117% (inactive)
CCCCCCCCCCCC[n+]1c(C)cc(N)c2ccccc21	-34% (active)
C/C=C/CC(C)C(O)[C@H](NC(=O)[C@@H]1CCCN1C(=O)[C@](C)(CC)NC(=O)CCCCCCCCC)C(=O)N[C@@](C)(CC)C(=O)N[C@@H](CCC(N)=O)C(=O)N[C@H](CCC(N)=O)C(=O)NC(C)(C)C(=O)NC(C)(C)C(=O)N[C@@H](CCC(N)=O)C(=O)N[C@H](CC(C)C)C(=O)N[C@H](CO)CC(C)C (stereo not given in full)	-10.2% (active) and -64% (active)
Cc1nc(N)nc(N[C@@H](C)c2nc3cccc(NCc4ccc(C(=O)NO)cc4)c3c(=O)n2-c2ccccc2)n1	-5.1% (active)
CCOC(=O)c1c(C)oc2ncnc(N3CCN(C(=O)COc4ccc(SC)cc4)CC3)c12	81.9% (inactive)
